PubChem BioAssay (NCI)
Compounds without any hit were thinned out: in the full panel of roughly 79,000, 15% have a hit. No stated cut-off is given here; in the data, active means growth inhibition above about 70%; inactive means the rest.

Assays:
[1] = NCI Yeast Anticancer Drug Screen. Data for the rad50 strain (AID 155);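 further: 0% = growth of vehicle-only cultures of the same strain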; conditions: S. cerevisiae rad50 strain growth inhibition; at 50.0 µM; active compounds read high
Procedure, shortened: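 Inhibition values express reduced yeast growth in compound-treated cultures relative to vehicle-treated controls.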

[2] = NCI Yeast Anticancer Drug Screen. Data for the mec2-1 strain (AID 157); conditions: S. cerevisiae mec2-1 strain, at 50.0 µM, active compounds read high
Procedure, shortened: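 Using mec2-1 yeast: add compound, measure growth, express inhibition versus vehicle-treated cultures.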

[3] = NCI Yeast Anticancer Drug Screen. Data for the sgs1 mgt1 strain (AID 161);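 further: 0% = growth of cultures given vehicle only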; conditions: S. cerevisiae sgs1 mgt1 strain, at 50.0 µM, active compounds read high
Procedure, shortened: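 Yeast cells carrying a defined DNA-repair defect were exposed to test compounds. Growth inhibition was measured relative to vehicle-treated controls.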

[4] = NCI Yeast Anticancer Drug Screen. Data for the cln2 rad14 strain (AID 165);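 further: 0% = growth equal to vehicle treated cultures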; conditions: S. cerevisiae cln2 rad14 strain, at 50.0 µM, active compounds read high
Procedure, shortened: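 Yeast strain cln2 rad14, bearing defects in cell cycle control and DNA repair, serves as the test system; values reflect growth inhibition compared with vehicle.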

[5] = NCI Yeast Anticancer Drug Screen. Data for the bub3 strain (AID 167); conditions: S. cerevisiae bub3 mutant strain, at 50.0 µM, active compounds read high
Procedure, shortened: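 Steps: expose the mutant yeast strain to compound; grow alongside vehicle-treated cultures; measure growth; express inhibition against the vehicle cultures.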

[6] = NCI Yeast Anticancer Drug Screen. Data for the mlh1 rad18 strain (AID 175); conditions: S. cerevisiae mlh1 rad18 strain growth inhibition; at 50.0 µM; active compounds read high
Procedure, shortened: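 Steps: expose repair-defective yeast to compound; measure growth; express inhibition against vehicle-treated controls.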

Measured: growth inhibition

CCOC(=O)c1cn(CC)c2ccc3ccsc3c2c1=O
inactive: [1] -18.2% | [2] -40.4% | [3] -15.5% | [4] 10.2% | [5] -9.4% | [6] -30.9%

O=c1c2ccccc2[nH]c2ccc(Cl)cc12
inactive: [1] 47.6% | [2] 13.9% | [3] 24.9% | [4] 21.6% | [5] -9.65% | [6] 61.1%

CCOc1cc(/C=N/NC(=O)C(O)C(O)C(O)C(O)CO)ccc1O (stereo not given)
inactive: [1] 1.5% | [2] 38.6% | [3] 27.9% | [4] 4.45% | [5] 39.8% | [6] 30.6%

COc1ccc(C)c(CN(C)C)c1
inactive: [1] 7.85% | [2] -7.7% | [3] 8.35% | [4] 5.25% | [5] -1.2% | [6] 23.6%

COc1ccc(C2=CC(=O)C(C)(C#N)CC2)cc1 (stereo not given)
inactive: [1] 3.9% | [2] 25.9% | [3] -4% | [4] 25.1% | [5] 34% | [6] 4.8%

CC(=O)OCC1OC(n2c(C)c(N=Nc3ccccc3)c(C)c(C#N)c2=S)C(OC(C)=O)C(OC(C)=O)C1OC(C)=O (stereo not given)
inactive: [1] -17.7% | [2] -17.6% | [3] -1.7% | [4] -1% | [5] -10.3% | [6] 14.8%

Cc1ccc(N=C(NN(C)C)C(c2ccccc2)c2ccccc2)cc1
inactive: [1] 2.55% | [2] -20.1% | [3] 7.95% | [4] -18.9% | [5] 15.4% | [6] -14.2%

Oc1cncc2ccccc12
inactive: [1] 3.35% | [2] 5.2% | [3] 11.2% | [4] -1.35% | [5] 1.6% | [6] -4.85%

Cc1ccc(-c2n[nH]c(CC#N)n2)cc1
inactive: [1] 5.55% | [2] 1.6% | [3] -4.6% | [4] -12.7% | [5] -1.55% | [6] 18.7%

BrCCOc1ccccc1
inactive: [1] 19.4% | [2] 8% | [3] -28.6% | [4] -29.5% | [5] -8.3% | [6] -25.5%

COc1cc(CC2C(=O)NC(=O)NC2=O)ccc1OCc1ccccc1
inactive: [1] 17.8% | [2] -7.75% | [3] -5.1% | [4] -19.4% | [5] -21.4% | [6] -47%

O=C(O)CCCCCCCCCC(=O)O
inactive: [1] -15.1% | [2] -17.5% | [3] 0% | [4] -24.9% | [5] -7.7% | [6] 9.05%

CCC(=O)NC1CCCCC1
inactive: [1] 8.6% | [2] 3.5% | [3] 19.2% | [4] -15.3% | [5] -13.9% | [6] 1.4%

CN(C)c1ccc(/C=C2\CCOC2=O)cc1
inactive: [1] 38.1% | [2] 11.8% | [3] 14.3% | [4] 4.6% | [5] 2.95% | [6] 8.6%

CC1(CC2(C)SCCCS2)SCCCS1
inactive: [1] -1.1% | [2] -7.55% | [3] 10.7% | [4] -2.35% | [5] -5.8% | [6] 7.8%

CN(C)c1ccc(/C=c2/sc3nc(=O)c(-c4ccccc4NC(=O)C(F)(F)F)nn3c2=O)cc1
inactive: [1] 3.95% | [2] 2.65% | [3] -5.95% | [4] -12.1% | [5] -20.4% | [6] -5.15%

COC[C@@H](N=CN1CCc2cc(OC)c(OC)cc2C1)C(C)(C)C
inactive: [1] -31.2% | [2] -18.2% | [3] -14.6% | [4] 13% | [5] -11.3% | [6] -17%

Cc1noc(C)c1CCCOC1COc2ccccc2OCCOCCOc2ccccc2OC1
inactive: [1] -4.7% | [2] -7.15% | [3] -5.8% | [4] -21.1% | [5] -9.15% | [6] -5.25%

NC(CSCc1ccccc1)P(=O)(O)O (stereo not given)
inactive: [1] 8.35% | [2] 0.55% | [3] 0.2% | [4] -7.45% | [5] -2.45% | [6] -1.55%

O=C(NO)c1ccccc1O
inactive: [1] 27.2% | [2] 21% | [3] -14.8% | [4] 4.2% | [5] 8% | [6] 17.8%
